Assay [1] can be described thus: anti-His antibody binders, primary screen, artefact control for SMM control protein annotation, biochemical, small-molecule microarray, 635 nm fluorescence (AID 1128).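 Further: score merges feature fluorescence with signal-to-noise for each printed compound spot.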 The following applies: anti-His Alexa647 antibody binding, higher = more signal.
Assay [2] deals with Human papillomavirus type 1a E7 protein (residues 1-88). Put plainly: HPV1a E7 small-molecule binders, primary screen, biochemical, small-molecule microarray, residues 1-88, 635 nm (AID 1129). The following applies: small-molecule microarray binding, fluorescence 635 nm; higher = more signal.
Assay [3] addresses Focal adhesion kinase 1 (Homo sapiens) (UniProt Q05397). Put plainly: small-molecule microarray binders of FAK, primary screen, biochemical, 635/667 nm fluorescence, BSA, DTT (AID 1130).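 Further: composite of spot emission at 667 nm and signal to noise over triplicate slides.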 The following applies: PTK2 binding, 635 nm fluorescence, higher = more signal.
Assay [4] deals with Fibrinogen (Alexa647-labelled). In words: fibrinogen binders on compound microarrays, profiling panel, artefact control for SMM control-protein annotation, biochemical, small-molecule microarray, 635/667 nm fluorescence (AID 1131).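 Further: z-score merges 667 nm fluorescence with per-spot signal-to-noise over triplicate slides.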 The following applies: fibrinogen-A647 binding fluorescence, higher = more signal.
The target in assay [5] is Follistatin (Homo sapiens) (UniProt P19883). Put plainly: follistatin binders on small-molecule microarrays, primary screen, biochemical, small-molecule microarray, 635/667 nm fluorescence (AID 1132). The following applies: FST binding, 635 nm fluorescence, higher = more signal.
Chain of Follistatin (Homo sapiens) (P19883 whole entry, looked up): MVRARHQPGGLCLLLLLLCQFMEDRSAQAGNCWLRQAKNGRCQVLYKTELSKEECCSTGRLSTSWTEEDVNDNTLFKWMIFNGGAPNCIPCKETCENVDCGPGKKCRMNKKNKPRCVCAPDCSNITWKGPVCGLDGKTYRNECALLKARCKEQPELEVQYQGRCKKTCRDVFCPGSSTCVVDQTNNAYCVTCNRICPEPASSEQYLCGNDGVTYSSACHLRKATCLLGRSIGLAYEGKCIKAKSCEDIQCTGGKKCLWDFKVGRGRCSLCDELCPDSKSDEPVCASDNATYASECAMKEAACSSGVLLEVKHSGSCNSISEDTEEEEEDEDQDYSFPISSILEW
Assay [6] deals with Fibroblast growth factor 2 (Homo sapiens) (UniProt P09038). Put plainly: FGF2 binders on small-molecule microarrays, primary screen, biochemical, small-molecule microarray, 635/667 nm fluorescence (AID 1133). The following applies: small-molecule microarray binding, FGF2, fluorescence 635/667; higher = more signal.
Chain of Fibroblast growth factor 2 (Homo sapiens) (P09038 whole entry, looked up): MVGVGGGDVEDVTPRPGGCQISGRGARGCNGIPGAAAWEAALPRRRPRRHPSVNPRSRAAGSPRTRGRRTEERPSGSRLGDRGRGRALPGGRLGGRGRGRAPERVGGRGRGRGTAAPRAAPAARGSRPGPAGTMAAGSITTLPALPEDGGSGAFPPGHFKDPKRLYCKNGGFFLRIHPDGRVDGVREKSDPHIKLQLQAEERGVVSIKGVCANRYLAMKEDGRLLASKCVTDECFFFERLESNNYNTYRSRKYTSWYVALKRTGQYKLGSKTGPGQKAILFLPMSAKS
Assay [7] is described as follows: mitochondrial membrane potential change in A549 cells, profiling panel, cell-based, JC-1 fluorescence, basal, 24 h, 100 nL (AID 1138).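 Further: A549 lung adenocarcinoma cells under basal conditions with no added stimulus; test concentration not given here.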 The following applies: higher = more signal.
The next assay concerns Lefty1. Put plainly: Lefty1 binders on small-molecule microarrays, primary screen, biochemical, small-molecule microarray, 635/667 nm fluorescence (AID 1139). The following applies: small-molecule microarray binding, fluorescence 635/667; higher = more signal.
The test system of assay [8] is wheat germ agglutinin (Triticum aestivum), Alexa647-labelled. In words: wheat germ agglutinin binders on compound microarrays, profiling panel, artefact control for SMM control-protein annotation, biochemical, small-molecule microarray, 635/667 nm fluorescence (AID 1140).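 Further: score merges 667 nm feature emission with signal to noise over triplicate slides.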 The following applies: WGA-A647 binding, 635 nm fluorescence, higher = more signal.
Assay [9] addresses Luciferin 4-monooxygenase (Photinus pyralis) (UniProt P08659). In words: firefly luciferase enzyme inhibitors, primary screen, biochemical, luminescence, purified enzyme, 2006 set (AID 1141).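 Further: cell-free assay with purified firefly luciferase at 100 ng per well in PBS; test concentration not given here.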 The following applies: SteadyGlo luminescence, 30 min, higher = more signal, called active from +8 up or from −8 down.
For assay [10], the system named is Wnt5a (protein binding on small-molecule microarray). Put plainly: Wnt5a binders on small-molecule microarray, primary screen, biophysical, 635/667 nm fluorescence (AID 1142).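 Further: fluorescence read at 667 nm with signal to noise per printed feature.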 The following applies: 635 nm fluorescence, higher = more signal.
The nature of assay [11]: cell viability in Huh7 cells, primary screen, cytotoxicity control for HCV replication inhibitor project, CellTiter-Glo luminescence, basal, 48 h (AID 1143).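 Further: Huh7 hepatoma cells carrying a hepatitis C replication reporter with no stimulus; test concentration not given here.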 The following applies: Huh7 HCV replicon, higher = more signal, called active from +8 up or from −8 down.
Assay [12] can be described thus: P. aeruginosa biofilm formation inhibitors, primary screen, PAO1 strain, BacTiter-Glo luminescence, LB-PBS (AID 1144). The following applies: 12 h, higher = more signal.
Assay [13] in a line: CREB reporter modulators without forskolin, primary screen, cell-based, PC12, CRE-LacZ reporter, unstimulated (AID 1145). The following applies: no forskolin, luminescence, 4.5 h, higher = more signal, called active from +8 up or from −8 down.
Assay [14] in a line: CREB reporter modulators under forskolin, primary screen, cell-based, PC12, CRE-LacZ reporter, forskolin-stimulated (AID 1146).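 Further: PC12 cells with 6xCRE LacZ reporter stimulated by forskolin 10 µM; beta-galactosidase reporter signal reflecting CREB driven transcription.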 The following applies: luminescence, 4.5 h, higher = more signal, called active from +8 up or from −8 down.
The target of assay [15] is Streptavidin (Streptomyces avidinii) (UniProt P22629). Put plainly: streptavidin binders on small-molecule microarray, primary screen, artefact control for SMM compound annotation, biophysical, 635/667 nm fluorescence (AID 1147).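 Further: signal reflects streptavidin binding to arrayed compounds as a control protein.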 The following applies: streptavidin binding, higher = more signal.
Chain of Streptavidin (Streptomyces avidinii) (P22629 whole entry, looked up): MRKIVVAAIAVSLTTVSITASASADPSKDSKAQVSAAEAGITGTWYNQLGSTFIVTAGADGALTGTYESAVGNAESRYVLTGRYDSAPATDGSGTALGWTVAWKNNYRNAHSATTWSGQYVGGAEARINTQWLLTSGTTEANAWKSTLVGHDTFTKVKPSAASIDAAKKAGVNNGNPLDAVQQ
Assay [16] is described as follows: small-molecule binders of probe aInhba, primary screen, biochemical, small-molecule microarray, 635/667 nm fluorescence (AID 1148).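 Further: score merges 667nm spot fluorescence with signal-to-noise for antibody binding to printed compounds.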 The following applies: higher = more signal.
The target of assay [17] is Torsin-1A (Homo sapiens) (UniProt O14656). In words: torsin A binders from cell lysate, primary screen, small-molecule microarray, wild-type, 635/667 nm (AID 1149). The following applies: COS7 hTOR1A-WT lysate, 635 nm fluorescence, higher = more signal.
Chain of Torsin-1A (Homo sapiens) (O14656 whole entry, looked up): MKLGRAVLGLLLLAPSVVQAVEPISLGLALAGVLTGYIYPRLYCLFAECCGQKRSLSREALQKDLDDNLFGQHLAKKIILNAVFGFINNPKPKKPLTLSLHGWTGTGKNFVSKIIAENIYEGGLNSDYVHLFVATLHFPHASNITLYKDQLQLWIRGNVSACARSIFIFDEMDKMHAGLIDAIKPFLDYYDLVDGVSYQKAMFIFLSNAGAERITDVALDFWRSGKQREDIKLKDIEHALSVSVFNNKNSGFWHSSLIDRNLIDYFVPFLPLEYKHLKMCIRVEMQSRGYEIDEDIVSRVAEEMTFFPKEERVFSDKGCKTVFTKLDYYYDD
Assay [18] has the same target. Put plainly: small-molecule binders of mutant TOR1A in lysate, primary screen, cell lysate, small-molecule microarray, COS7 lysate, 635/667 nm fluorescence (AID 1150).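 Further: score pools 667 nm emission and signal to noise measuring lysate protein binding.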 The following applies: COS7 hTOR1A mutant lysate, 635 nm fluorescence, higher = more signal.
Assay [19] relates to Sonic hedgehog protein (Shh). Put plainly: small-molecule binders of Shh protein, primary screen, biochemical, small-molecule microarray, 635/667 nm fluorescence (AID 1151).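 Further: Shh protein binding to compounds spotted on small-molecule microarray slides; score combines spot fluorescence intensity with signal-to-noise across triplicate slides.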 The following applies: small-molecule microarray binding, 635 nm fluorescence; higher = more signal.

In PubChem BioAssay one finds composite z-score and z-score data, which are given here for 5 compounds.

Active and inactive are the calls of the source. Unless noted, how the calls were made is not given here.

Chain of Focal adhesion kinase 1 (Homo sapiens) (Q05397 whole entry, looked up): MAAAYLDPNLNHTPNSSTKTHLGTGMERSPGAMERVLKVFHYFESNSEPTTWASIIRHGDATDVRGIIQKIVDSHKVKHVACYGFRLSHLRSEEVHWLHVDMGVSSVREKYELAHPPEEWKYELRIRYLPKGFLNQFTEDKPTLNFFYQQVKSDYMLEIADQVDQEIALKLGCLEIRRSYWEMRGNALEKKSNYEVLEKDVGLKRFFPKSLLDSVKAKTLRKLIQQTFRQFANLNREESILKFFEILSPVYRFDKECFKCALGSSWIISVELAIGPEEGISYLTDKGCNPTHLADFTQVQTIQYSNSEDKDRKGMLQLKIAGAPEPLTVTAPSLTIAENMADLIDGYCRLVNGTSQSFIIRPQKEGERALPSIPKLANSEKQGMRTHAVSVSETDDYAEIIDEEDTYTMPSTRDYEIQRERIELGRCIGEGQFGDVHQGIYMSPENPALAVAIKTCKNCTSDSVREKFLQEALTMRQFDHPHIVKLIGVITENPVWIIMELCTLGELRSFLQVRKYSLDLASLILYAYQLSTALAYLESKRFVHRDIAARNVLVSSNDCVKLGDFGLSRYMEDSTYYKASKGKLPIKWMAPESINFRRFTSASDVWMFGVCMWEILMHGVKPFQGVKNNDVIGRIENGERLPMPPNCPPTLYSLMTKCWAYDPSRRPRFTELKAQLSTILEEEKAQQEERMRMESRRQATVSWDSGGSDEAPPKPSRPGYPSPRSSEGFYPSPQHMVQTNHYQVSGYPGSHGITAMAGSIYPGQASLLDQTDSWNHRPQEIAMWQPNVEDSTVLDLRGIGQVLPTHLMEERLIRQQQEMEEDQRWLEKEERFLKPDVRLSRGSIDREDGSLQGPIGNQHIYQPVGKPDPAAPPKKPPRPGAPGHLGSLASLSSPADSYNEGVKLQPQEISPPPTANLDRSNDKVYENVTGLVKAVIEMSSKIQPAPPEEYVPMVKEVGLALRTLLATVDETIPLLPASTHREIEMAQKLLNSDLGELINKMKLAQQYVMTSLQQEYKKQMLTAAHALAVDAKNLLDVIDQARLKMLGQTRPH
Chain of Luciferin 4-monooxygenase (Photinus pyralis) (P08659 whole entry, looked up): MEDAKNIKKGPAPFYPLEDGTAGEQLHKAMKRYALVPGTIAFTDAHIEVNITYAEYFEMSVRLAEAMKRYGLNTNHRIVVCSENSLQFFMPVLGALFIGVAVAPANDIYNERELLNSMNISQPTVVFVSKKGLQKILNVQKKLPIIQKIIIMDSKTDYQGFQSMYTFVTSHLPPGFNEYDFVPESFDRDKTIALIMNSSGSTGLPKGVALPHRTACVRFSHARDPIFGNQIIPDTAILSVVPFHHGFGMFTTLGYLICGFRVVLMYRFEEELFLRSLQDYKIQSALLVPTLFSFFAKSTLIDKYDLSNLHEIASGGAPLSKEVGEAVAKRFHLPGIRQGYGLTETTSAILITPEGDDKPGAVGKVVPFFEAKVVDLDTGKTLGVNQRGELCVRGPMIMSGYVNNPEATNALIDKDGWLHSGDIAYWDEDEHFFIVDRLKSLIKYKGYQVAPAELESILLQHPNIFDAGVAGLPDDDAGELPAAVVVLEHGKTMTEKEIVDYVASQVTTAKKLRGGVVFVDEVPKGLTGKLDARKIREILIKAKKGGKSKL

Consider `C=CCC(OC(C)=O)[C@@H]1[C@@H](N(Cc2ccc(-c3ccccc3)cc2)C(=O)c2ccc(C)cc2)c2cc(OCCCO)ccc2N1C(=O)c1ccc2ccccc2n1` (stereo not given in full), for which the composite z-score in assay [1] was -0.512; in [2], -0.0119; in assay [3] it was -0.0203; in assay [4], -0.459; in [5] it was 0.0869; in assay [6], -0.006. The composite z-score with Lefty1 was -0.135; in assay [8], -0.0101; in assay [10], -0.162; in assay [15] it was 0.105; in assay [16], 0.173; with Torsin-1A (Homo sapiens) [17] it was -0.211. The composite z-score in the assay with Torsin-1A (Homo sapiens) [18] was determined as 0.115; in [19], 0.794. Besides, the z-score was 3.18 in assay [7]; -1.9 (inactive) in assay [9]; -1.16 (inactive) in assay [11]; -1.41 (inactive) in assay [12]; 5.54 (inactive) in assay [13]; -0.523 (inactive) in assay [14].

In the case of `COc1cc(NN2C(C(O)c3ccccc3)C=CC3C(=O)N(c4ccccc4)C(=O)C32)cc(OC)c1OC` (stereo not given), the composite z-score in assay [1] is 1.67; in assay [2] it was 1.28; in assay [3] it was 0.707; in assay [4], 0.967; in [5], 0.952; in [6], 0.444. Besides, the composite z-score with Lefty1 turned out to be 0.879; in assay [8] it was 1.39; in [10] it was 0.421; in assay [15] it was 0.148; in assay [16], 0.0829; in the assay with Torsin-1A (Homo sapiens) [17], 0.179. The composite z-score with Torsin-1A (Homo sapiens) [18] worked out at 0.989; in assay [19] it was 0.89. The z-score in [7] was 1.42; in [9], -2.13 (inactive); in [11], -3.47 (inactive); in assay [12], -0.525 (inactive); in assay [13] it was 0.433 (inactive); in assay [14] it was -0.557 (inactive).

For `CC(C)[C@H]1COC(=O)N1C(=O)[C@H]1[C@@H](c2ccccc2)N(c2ccccc2)O[C@@H]1C`, the composite z-score in assay [1] is -0.0372; in assay [2], 0.706; in assay [3], 0.201; in assay [4], 0.635; in assay [5] it was 0.562; in assay [6], 0.57. For the same compound, the composite z-score in the assay with Lefty1 is 0.593; in assay [8], 0.127; in assay [10], 0.138; in assay [15], 0.465; in assay [16], -0.0989; with Torsin-1A (Homo sapiens) [17], 0.167. For the same compound, the composite z-score in the assay with Torsin-1A (Homo sapiens) [18] was determined as 0.624; in assay [19] it was 0.506. In addition, the z-score in assay [7] was 0.78; in [9], 0.132 (inactive); in assay [11] it was -0.917 (inactive); in assay [12] it was -1.33 (inactive); in [13], 0.493 (inactive); in [14] it was -0.688 (inactive).

On to `[N-]=[N+]=NCc1ccccc1[C@@H]1OC(c2ccc(OCCCO)cc2)=N[C@]1(Cc1ccccc1N=[N+]=[N-])C(N)=O`, for which the composite z-score in assay [1] worked out at 1.81; in assay [2], 1.26; in assay [3], 0.73; in [4], 1.01; in assay [5] it was 1.28; in [6] it was 0.853. The composite z-score in the assay with Lefty1 is -0.173; in assay [8], 1.31; in assay [10], 0.138; in assay [15], 2.16; in assay [16], 0.32; with Torsin-1A (Homo sapiens) [17] it was 0.571. Moreover, the composite z-score in the assay with Torsin-1A (Homo sapiens) [18] was 0.373; in [19] it was -0.349. Further, the z-score in assay [7] is 0.737; in [9] it was -3.4 (inactive); in assay [11] it was -1.91 (inactive); in assay [12], -0.089 (inactive); in assay [13] it was -0.128 (inactive); in assay [14], 0.15 (inactive).

For `COCCOC(=O)N1C(=O)[C@@]2(c3cc(C#CC4(O)CCCCCC4)ccc31)[C@H](c1ccc(O)cc1)N1[C@H](c3ccccc3)[C@H](c3ccccc3)OC(=O)[C@H]1[C@@H]2C(=O)N1CCc2cc(OC)c(OC)cc2C1`, the composite z-score in assay [1] was -0.083; in [2], -0.183; in [3], 0.462; in assay [4], -1.69; in assay [5], -0.792; in assay [6] it was -0.505. For the same compound, the composite z-score in the assay with Lefty1 is -0.625; in assay [8], 0.663; in [10] it was -0.445; in assay [15], -1.33; in assay [16], -0.176; with Torsin-1A (Homo sapiens) [17] it was -0.576. Further, the composite z-score with Torsin-1A (Homo sapiens) [18] is -0.0551; in assay [19] it was -0.649. In addition, the z-score in [7] was -0.506; in [9], 0.503 (inactive); in assay [11] it was -2.45 (inactive); in assay [12] it was -1.73 (inactive); in assay [13], -1.7 (inactive); in assay [14], -0.805 (inactive).
